Among the test systems are NCI-H23 lung; NCI-H226 lung; NCI-H322M lung; HOP-62 NSCLC; NCI-H460 lung; HOP-92 NSCLC; NCI-H522 lung; A549/ATCC NSCLC; 786-0 renal; COLO 205 colon; DU-145 prostate; MALME-3M melanoma; MDA-MB-231 breast; RXF 393 renal; SF-268 CNS; SF-295 CNS; UACC-257 melanoma; M14 melanoma; K-562 leukemia; SF-539 CNS.
Holding throughout (test): NCI-60 one-dose screen, 48 h (100 = growth as untreated, 0 = no growth, -100 = all killed)
Details in all cases: 10 µM unless noted

SMILES strings stand for the structures. The panel holds about 83,000 compounds, 20% with a hit somewhere; the sample as a whole holds those more often.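 Step 1: grow cells in 96-well plates. Step 2: add test compound at a single concentration. Step 3: incubate 48 h. Step 4: record percent growth.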 A number with no mark means an inactive call. The source made the active and inactive calls. Rule for the calls: active = growth percent below 10; inactive = the rest.

With `CC1(C)CC(=O)C(c2c(-c3ccccc3)[nH]c3[nH]c(=S)[nH]c(=O)c23)=C(O)C1`, the growth in the test with NCI-H23 lung was 110%; in the test on NCI-H226 lung, 108%; with NCI-H322M lung it was 102%; in the test on HOP-62 NSCLC, 112%; in the test on NCI-H460 lung, 117%; in the test with HOP-92 NSCLC, 84.7%. Also, the growth is 107% in the test on NCI-H522 lung; 89.8% in the test on A549/ATCC NSCLC; 104% with 786-0 renal; 119% with COLO 205 colon; 124% in the test with DU-145 prostate; 112% with MALME-3M melanoma. For the same compound, the growth was 101% in the test with MDA-MB-231 breast; 115% in the test on RXF 393 renal; 106% with SF-268 CNS; 152% with SF-295 CNS; 80.2% with UACC-257 melanoma; 107% with M14 melanoma.

As to `O=C(/C=C/c1ccc(B(O)O)cc1)/C=C/c1ccc(B(O)O)cc1`, the growth was 62.4% in the test with NCI-H23 lung; 78.1% in the test with NCI-H226 lung; 80.9% in the test with NCI-H322M lung; 105% with HOP-62 NSCLC; 57.5% in the test on NCI-H460 lung; 82.6% with HOP-92 NSCLC. The growth is 72.4% in the test on NCI-H522 lung; 41.4% with A549/ATCC NSCLC; -72.5% (active) in the test with 786-0 renal; 36.8% in the test with COLO 205 colon; 64.4% in the test on DU-145 prostate; 12.9% in the test on K-562 leukemia. Further, the growth with MDA-MB-231 breast is 38.6%; in the test with RXF 393 renal it was 10.2%; in the test on SF-268 CNS, 59.2%; with SF-295 CNS, 89.8%; with SF-539 CNS, 21.6%; in the test with UACC-257 melanoma it was 51.9%. The growth with M14 melanoma is 20.5%.

On to `COc1ccc(CCN2CCCn3c2nc2ccccc2c3=O)cc1`, for which the growth is 32.7% in the test with NCI-H23 lung; 37.3% in the test with NCI-H226 lung; 45.4% in the test on NCI-H322M lung; 48.1% in the test with HOP-62 NSCLC; 10.7% in the test with NCI-H460 lung; 46.5% with HOP-92 NSCLC. For the same compound, the growth was 12.2% in the test with NCI-H522 lung; 28.6% in the test on A549/ATCC NSCLC; -10.2% (active) in the test with COLO 205 colon; 16.4% with DU-145 prostate; 13.1% in the test on K-562 leukemia; 59.8% with MALME-3M melanoma. The growth with MDA-MB-231 breast was 42.5%; in the test with RXF 393 renal, -0.0509% (active); with SF-268 CNS it was 56.9%; with SF-295 CNS it was 20.4%; with SF-539 CNS it was -16.3% (active); in the test with UACC-257 melanoma, 81.3%. For the same compound, in the test on M14 melanoma, the growth is 21.4%.

Take `O=C(CCN1CCOCC1)Nc1ccc(Cn2nnc3c2C(=O)c2nnn(Cc4ccc(NC(=O)CCN5CCOCC5)cc4)c2C3=O)cc1`: the growth was -20.9% (active) with NCI-H23 lung; 86.5% in the test on NCI-H226 lung; 10% in the test with NCI-H322M lung; 70.9% in the test with HOP-62 NSCLC; 13.3% with NCI-H460 lung; -20% (active) in the test with HOP-92 NSCLC. Moreover, the growth in the test with NCI-H522 lung was -28.9% (active); with A549/ATCC NSCLC, 84.8%; in the test with 786-0 renal, 98.5%; with COLO 205 colon, -73.8% (active); in the test with DU-145 prostate, 60.6%; in the test on MALME-3M melanoma it was -69.9% (active). Also, the growth in the test on MDA-MB-231 breast was -4.23% (active); with RXF 393 renal, 65.5%; in the test with SF-268 CNS, 1.49% (active); in the test with SF-295 CNS, 50.8%; in the test with UACC-257 melanoma it was -80.5% (active); with M14 melanoma, 35.9%.

In the case of `Cn1cc(-c2ccc(-c3cn(C)c4ncccc34)[nH]2)c2cccnc21`, the growth is 70.7% with NCI-H23 lung; 88.8% in the test on NCI-H226 lung; 86.1% in the test with NCI-H322M lung; 66.5% in the test on HOP-62 NSCLC; 97.8% with NCI-H460 lung; -4.05% (active) in the test with HOP-92 NSCLC. Also, the growth in the test with NCI-H522 lung is -77.3% (active); in the test on A549/ATCC NSCLC, 84.2%; in the test with 786-0 renal it was 99%; with COLO 205 colon it was -23.6% (active); in the test with DU-145 prostate, 94.2%; in the test with MALME-3M melanoma, 86.5%. The growth in the test with MDA-MB-231 breast was 63.8%; with RXF 393 renal it was 10.6%; in the test with SF-268 CNS, 45.9%; with SF-295 CNS, 86.3%; with UACC-257 melanoma it was 64.6%; in the test with M14 melanoma it was 76.2%.

`Nc1nc(-c2ccc(F)cc2)cc(-c2cnn(-c3ccccc3)n2)n1`: the growth in the test on NCI-H23 lung is 99.1%; in the test on NCI-H226 lung, 105%; with NCI-H322M lung, 93.9%; with HOP-62 NSCLC, 101%; with NCI-H460 lung, 103%; in the test on HOP-92 NSCLC, 94.1%. For the same compound, the growth in the test on NCI-H522 lung was 82.2%; in the test on A549/ATCC NSCLC, 95.3%; in the test on 786-0 renal, 107%; in the test on COLO 205 colon it was 105%; with DU-145 prostate, 104%; in the test on MALME-3M melanoma, 124%. Besides, the growth in the test on MDA-MB-231 breast was 102%; in the test with RXF 393 renal it was 97.4%; in the test on SF-268 CNS, 98.8%; with SF-295 CNS, 107%; with SF-539 CNS, 106%; in the test on UACC-257 melanoma, 95.8%. Further, the growth in the test with M14 melanoma was 117%.

As for `CC(=O)/C(=C/c1cccc(Cl)c1)C(=O)c1ccccc1`, the growth with NCI-H23 lung was 90.2%; in the test on NCI-H226 lung, 84.1%; with NCI-H322M lung, 100%; with HOP-62 NSCLC, 95.7%; in the test on NCI-H460 lung, 102%; with HOP-92 NSCLC, 88.7%. The growth in the test with NCI-H522 lung is 56.6%; with A549/ATCC NSCLC, 82.6%; in the test with 786-0 renal it was 93.2%; with COLO 205 colon, 107%; in the test with DU-145 prostate, 92.2%; with MALME-3M melanoma it was 85.5%. The growth is 84.8% in the test with MDA-MB-231 breast; 93.1% in the test with RXF 393 renal; 79.2% in the test with SF-268 CNS; 96.1% with SF-295 CNS; 105% with SF-539 CNS; 72.3% with UACC-257 melanoma. Further, in the test on M14 melanoma, the growth was 73.1%.

With `O=C(Cn1cc(CN2C(=O)c3ccccc3S2(=O)=O)nn1)Nc1ccc([N+](=O)[O-])cc1Cl`, the growth in the test with NCI-H23 lung was 90%; in the test on NCI-H226 lung it was 91.8%; in the test with NCI-H322M lung it was 94.5%; with HOP-62 NSCLC it was 101%; in the test with NCI-H460 lung it was 102%; in the test with HOP-92 NSCLC, 107%. In addition, the growth is 101% in the test on NCI-H522 lung; 106% in the test with A549/ATCC NSCLC; 105% with 786-0 renal; 103% in the test with COLO 205 colon; 105% in the test with DU-145 prostate; 101% in the test on MALME-3M melanoma. The growth was 90% with MDA-MB-231 breast; 110% with RXF 393 renal; 100% with SF-268 CNS; 108% in the test on SF-295 CNS; 101% with SF-539 CNS; 98.6% in the test with UACC-257 melanoma. For the same compound, the growth with M14 melanoma is 106%.

For the compound `COc1cc2cc(COc3nccc(-c4ccc(Cl)cc4)n3)c(=O)[nH]c2cc1OC`, the growth in the test on NCI-H23 lung was 88.5%; in the test on NCI-H226 lung it was 89.1%; in the test on NCI-H322M lung it was 79.6%; with HOP-62 NSCLC it was 88.2%; with NCI-H460 lung, 86.2%; with HOP-92 NSCLC, 69.9%. In addition, the growth in the test with NCI-H522 lung was 108%; in the test on A549/ATCC NSCLC it was 67.5%; in the test on 786-0 renal it was 80.9%; in the test on COLO 205 colon, 44.3%; in the test on DU-145 prostate, 81.4%; with MALME-3M melanoma it was 45.7%. Further, the growth with MDA-MB-231 breast is 55.1%; in the test on RXF 393 renal it was 61.9%; in the test on SF-268 CNS, 80.1%; in the test with SF-295 CNS it was 97.6%; with SF-539 CNS it was 67.9%; with UACC-257 melanoma, 98%. In addition, the growth with M14 melanoma was -27.4% (active).

(Values after PubChem BioAssay (NCI).)
